Where a name gives a salt, the structure may show the parent alone. ± gives the standard deviation of the averaged measurements.
What was measured:
Assay in all cases: cell viability (% of vehicle); higher = less cytotoxic
Conditions in all cases: 10 µM; 72 h
HCI01 = test system: HCI01 (cells of a triple-negative basal-like breast cancer xenograft)
HCI03 = test system: HCI03 (cells of an ER-positive luminal breast cancer xenograft)
HCI09 = test system: HCI09 (cells of a triple-negative luminal androgen receptor type breast cancer xenograft)
HCI11 = test system: HCI11 (cells of an ER-positive luminal breast cancer xenograft)
HCI13 = test system: HCI13 (cells of an ER-positive luminal breast cancer xenograft)
HCI16 = test system: HCI16 (cells of a triple-negative basal-like breast cancer xenograft)
UCD52 = test system: UCD52 (cells of a triple-negative basal-like breast cancer xenograft)
WHIM2 = test system: WHIM2 (cells of a triple-negative basal-like breast cancer xenograft)
WHIM30 = test system: WHIM30 (cells of a triple-negative basal-like breast cancer xenograft)
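Note: PDX cells carrying CMV promoter-driven luciferase, viability read as total photon flux per second by IVIS imaging following D-luciferin, vehicle control 0.1% DMSO.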

Compound | cell viability (HCI01) | cell viability (HCI03) | cell viability (HCI09) | cell viability (HCI11) | cell viability (HCI13) | cell viability (HCI16) | cell viability (UCD52) | cell viability (WHIM2) | cell viability (WHIM30)
COC(=O)CCc1ccc(OCC(O)CNC(C)C)cc1.Cl (stereo not given) [Esmolol HCl] | 133 ± 46 | 121 | 96.2 ± 1.9 | 95.3 | 96.8 ± 12 | 122 | 105 ± 18 | 108 ± 17 | 113 ± 2.2
Cl.NNc1nncc2ccccc12 [Hydralazine HCl] | 142 ± 22 | 131 | 113 ± 9.5 | 79.8 | 121 ± 7.1 | 180 | 162 ± 3.2 | 148 ± 5.5 | 151 ± 11
N#CC(c1ccc(Cl)cc1)c1c(Cl)cc(-n2ncc(=O)[nH]c2=O)cc1Cl (stereo not given) [Diclazuril] | 98.7 ± 32 | 119 | 64 ± 57 | 95.3 | 59.1 ± 10 | 123 | 96.3 ± 31 | 115 ± 19 | 161 ± 11
Nc1nc(=O)c2c([nH]1)NCC(CNc1ccc(C(=O)NC(CCC(=O)[O-])C(=O)[O-])cc1)N2C=O.O.O.O.O.O.[Ca+2] (stereo not given) [Leucovorin Calcium] | 104 ± 22 | 102 | 131 ± 55 | 83.9 | 108 ± 13 | 127 | 122 ± 2.5 | 67.9 ± 22 | 156 ± 29
Cc1cccc(C)c1OCC(=O)NC(Cc1ccccc1)C(O)CC(Cc1ccccc1)NC(=O)C(C(C)C)N1CCCNC1=O (stereo not given) [Lopinavir] | 83 ± 1.7 | 102 | 57.3 ± 20 | 88.4 | 93.7 ± 6.3 | 116 | 48 ± 4 | 73.6 ± 13 | 96.4 ± 16
Cn1c(=O)c2c(ncn2CC(O)CO)n(C)c1=O (stereo not given) [Dyphylline] | 98.4 ± 7.5 | 122 | 98 ± 15 | 114 | 117 ± 14 | 85.9 | 90.2 ± 3.7 | 104 ± 1.1 | 119 ± 24
CCn1cc(C(=O)O)c(=O)c2cc(F)c(N3CCNCC3)nc21 [Enoxacin (Penetrex)] | 101 ± 5.7 | 144 | 102 ± 13 | 109 | 104 ± 12 | 91 | 79.6 ± 0.81 | 85.5 ± 12 | 98.8 ± 2.7
Cc1ccc(S(=O)(=O)NC(=O)NN2CC3CCCC3C2)cc1 (stereo not given) [Gliclazide] | 93.2 ± 72 | 143 | 90.8 ± 21 | 90.2 | 105 ± 4.1 | 122 | 95.6 ± 12 | 125 ± 8.1 | 125 ± 9.6
Cc1nnc(C(=O)NC(C)(C)c2nc(C(=O)NCc3ccc(F)cc3)c(O)c(=O)n2C)o1 [Raltegravir (MK-0518)] | 126 ± 2 | 134 | 97 ± 18 | 116 | 93.4 ± 11 | 118 | 119 ± 20 | 116 ± 15 | 136 ± 7.5
OCC1OC(OC2(CCl)OC(CCl)C(O)C2O)C(O)C(O)C1Cl (stereo not given) [Sucralose] | 112 ± 2.4 | 128 | 91.4 ± 5.3 | 89.1 | 70 ± 4.5 | 140 | 70.9 ± 6.8 | 124 ± 30 | 110 ± 7.1
NC(=O)C(CCC(F)(F)F)N(Cc1ccc(-c2ncon2)cc1F)S(=O)(=O)c1ccc(Cl)cc1 (stereo not given) | 96 ± 23 | 142 | 67.5 ± 2.2 | 75.5 | 102 ± 16 | 96.7 | 81.58 ± 0.81 | 107.6 ± 0.73 | 124 ± 13
NC1CCCCC1N.O=C([O-])C(=O)[O-].[Pt+2] (stereo not given) [Oxaliplatin] | 97.5 ± 3.3 | 108 | 75.7 ± 30 | 114 | 89 ± 12 | 118 | 137 ± 9.3 | 108 ± 14 | 154 ± 2
NCCCC(O)(P(=O)([O-])O)P(=O)(O)O.O.O.O.[Na+] [Alendronate] | 89.6 ± 12 | 123 | 85.1 ± 12 | 69.5 | 106 ± 5.1 | 109 | 94.7 ± 19 | 104 ± 5.2 | 97.5 ± 11
OC[C@@H](O)[C@@H](O)[C@H](O)[C@H](O)CO [D-Mannitol] | 74.7 ± 26 | 95.7 | 93.1 ± 16 | 83.2 | 88.7 ± 6.7 | 114 | 74 ± 2.5 | 97.5 ± 16 | 115 ± 6.2
COc1c(C)c2c(c(O)c1CC=C(C)CCC(=O)O)C(=O)OC2 [Mycophenolic acid] | 99.5 ± 27 | 93.3 | 77.8 ± 17 | 75.1 | 102 ± 9.5 | 104 | 94 ± 6.1 | 65.8 ± 7.6 | 151 ± 1.2
Cl.N#Cc1ccc2[nH]cc(CCCCN3CCN(c4ccc5oc(C(N)=O)cc5c4)CC3)c2c1 [Vilazodone Hydrochloride] | 135 ± 3.5 | 103 | 104 ± 18 | 122 | 113 ± 6.7 | 166 | 111 ± 3.3 | 109 ± 20 | 112 ± 17
CN(CCOc1ccc(NS(C)(=O)=O)cc1)CCc1ccc(NS(C)(=O)=O)cc1 [Dofetilide] | 101.7 ± 0.3 | 114 | 94.8 ± 5.2 | 94.2 | 97.8 ± 17 | 89.3 | 81.6 ± 13 | 90.2 ± 10 | 106 ± 5.1
COC(=O)C1=C(C)NC(C)=C(C(=O)OCC(C)C)C1c1ccccc1[N+](=O)[O-] (stereo not given) [Nisoldipine] | 98.3 ± 32 | 109 | 27.4 ± 1.6 | 74 | 93.1 ± 39 | 180 | 84.1 ± 5.2 | 88.6 ± 17 | 123 ± 16

Compound | cell viability (HCI01) | cell viability (HCI03) | cell viability (HCI09) | cell viability (HCI11) | cell viability (HCI13) | cell viability (HCI16) | cell viability (UCD52) | cell viability (WHIM2) | cell viability (WHIM30)
CN(C)CCc1c[nH]c2ccc(CS(=O)(=O)N3CCCC3)cc12.O=C(O)CC(O)C(=O)O [Almotriptan Malate] | 105 ± 5 | 132 | 103 ± 6 | 86.5 | 84.8 ± 7.8 | 144 | 87.7 ± 4.3 | 90.6 ± 0.17 | 134 ± 8
CC(=O)[C@@]1(O)CC[C@H]2[C@@H]3CCC4=CC(=O)CCC4=C3[C@@H](c3ccc(N(C)C)cc3)C[C@@]21C [Ulipristal] | 70.8 ± 48 | 147 | 36.6 ± 13 | 82.9 | 113 ± 3.3 | 118 | 93.5 ± 11 | 87.8 ± 10 | 142 ± 1.3
CCOC(=O)n1ccn(C)c1=S [Carbimazole] | 90.9 ± 7.9 | 145 | 95 ± 11 | 93.4 | 66.4 ± 18 | 101 | 95.5 ± 7.5 | 104 ± 30 | 135 ± 11
NC(N)=NS(=O)(=O)c1ccc(N)cc1 [Sulfaguanidine] | 99.8 ± 16 | 135 | 88.6 ± 12 | 86.1 | 108 ± 7.2 | 135 | 85.4 ± 6.9 | 116 ± 6.5 | 118 ± 2.4
N=C(NCCCCCCNC(=N)NC(=N)Nc1ccc(Cl)cc1)NC(=N)Nc1ccc(Cl)cc1 [Chlorhexidine digluconate] | 77.9 ± 12 | 118 | 60.1 ± 19 | 76 | 68.6 ± 2 | 112 | 98.5 ± 24 | 48.8 ± 1.5 | 103 ± 6
Cc1ccsc1C(=CCCN1CCC[C@@H](C(=O)O)C1)c1sccc1C [Tiagabine hydrochloride] | 100 ± 1.8 | 93.2 | 90.8 ± 14 | 86.4 | 96.1 ± 6.3 | 95.6 | 97.2 ± 14 | 109 ± 34 | 105 ± 2
CC1OC(OCC2OC(Oc3c(-c4ccc(O)c(O)c4)oc4cc(O)cc(O)c4c3=O)C(O)C(O)C2O)C(O)C(O)C1O (stereo not given) [Rutin] | 107 ± 32 | 128 | 101 ± 9.8 | 102 | 118 ± 8.5 | 138 | 103 ± 14 | 122 ± 9.8 | 101 ± 13
Cc1cccc(N(C)C(=S)Oc2ccc3ccccc3c2)c1 [Tolnaftate] | 113 ± 28 | 140 | 72.7 ± 30 | 95.2 | 96.2 ± 8.2 | 108 | 71.2 ± 2.5 | 91.6 ± 8.1 | 131 ± 9.2
CN(C)CCCN1c2ccccc2Sc2ccc(Cl)cc21.Cl [Chlorpromazine HCl] | 137 ± 40 | 98.9 | 68.1 ± 7.8 | 76.5 | 84.7 ± 3.1 | 122 | 51.4 ± 5.5 | 47.8 ± 7.8 | 104 ± 2.1
CC(C)OC(=O)C(C)NP(=O)(OCC1OC(n2ccc(=O)[nH]c2=O)C(C)(F)C1O)Oc1ccccc1 (stereo not given) | 85.3 ± 7.8 | 103 | 79.3 ± 11 | 79.5 | 82.5 ± 5.5 | 141 | 84.26 ± 0.3 | 104 ± 7 | 120 ± 5
NS(=O)(=O)c1cc2c(cc1Cl)NC=NS2(=O)=O [Chlorothiazide] | 101 ± 4.1 | 149 | 102 ± 12 | 121 | 134 ± 16 | 90 | 93.8 ± 13 | 89.4 ± 27 | 124 ± 29
COc1cc2c(cc1O)CCC1C2CCC2(C)C(O)CCC12 (stereo not given) [2-Methoxyestradiol (2-MeOE2)] | 141 ± 8 | 110 | 94.8 ± 12 | 117 | 181 ± 10 | 121 | 95.1 ± 7.2 | 114 ± 7 | 150 ± 22
Nc1nc(N)c2nc(-c3ccccc3)c(N)nc2n1 [Triamterene] | 105 ± 25 | 148 | 116 ± 17 | 109 | 120 ± 12 | 138 | 123 ± 28 | 94.5 ± 15 | 122 ± 17
CN(C)CCCC1(c2ccc(F)cc2)OCc2cc(C#N)ccc21.O=C(O)C(=O)O (stereo not given) [Escitalopram Oxalate] | 99.8 ± 9.9 | 114 | 97.3 ± 12 | 86.2 | 93.6 ± 18 | 128 | 90.9 ± 5.2 | 87.5 ± 5.9 | 157 ± 21
CC(=O)O.CC(O)C(CO)NC(=O)C1CSSCC(NC(=O)C(N)Cc2ccccc2)C(=O)NC(Cc2ccccc2)C(=O)NC(Cc2c[nH]c3ccccc23)C(=O)NC(CCCCN)C(=O)NC(C(C)O)C(=O)N1 (stereo not given) [Octreotide acetate] | 86.6 ± 6.2 | 135 | 87.9 ± 14 | 95.4 | 87.9 ± 3.6 | 90.1 | 84.3 ± 9.8 | 86.9 ± 20 | 102 ± 15
CC(=O)Nc1ncc([N+](=O)[O-])s1 [Nithiamide] | 112 ± 16 | 159 | 106 ± 6.2 | 105 | 67.5 ± 5.2 | 133 | 109 ± 6.1 | 117 ± 13 | 91.3 ± 2
Cl.Nc1ncnc2nc[nH]c12 [Adenine HCl] | 124 ± 9.7 | 126 | 112 ± 4.7 | 117 | 87.7 ± 10 | 147 | 165 ± 5.9 | 106 ± 4.3 | 101 ± 7.6
